A short description of test [1]: ATG_DR4_LXR_CIS: Attagene CIS-FACTORIAL HepG2 Assay for human Liver X Receptor (LXR), DR4 submotif (AID 2282929). The settings on record: HepG2 Attagene DR4 cis-reporter, mRNA transcription; AC50: actives raise or lower the signal unless noted; outcome: actives raise or lower the signal unless noted. A digest of the protocol:
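After transient transfection with multiplexed cis-promoter reporter units, HepG2 cells received test chemicals for 24 h. Reporter mRNA induction, detected by fluorescence after RT-PCR and capillary electrophoresis, was scored relative to DMSO.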

In test [2] the target is Aryl hydrocarbon receptor (Homo sapiens) (UniProt P35869). In words: ATG_Ahr_CIS: Attagene CIS-FACTORIAL HepG2 Assay for human Aryl Hydrocarbon Receptor (Ahr) (AID 2282930). The note with it: HepG2 AhR cis-factorial reporter transcription; actives raise or lower the signal. A digest of the protocol:
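Endogenous factor activity is tracked through cis-promoter reporter units transfected into HepG2 cells. Transcript levels at 24 h are read by fluorescent RT-PCR and capillary electrophoresis, with activity in either direction scored relative to DMSO.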

Test [3] in a line: ATG_AP_1_CIS: Attagene CIS-FACTORIAL HepG2 Assay for human Activator Protein 1 (AP-1) (AID 2282931). The settings on record: HepG2 Attagene cis-factorial AP-1 reporter mRNA; actives raise or lower the signal. The method in brief: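 After 24 h incubation with test chemical, RNA from transfected HepG2 cells was reverse-transcribed, amplified, fluorescently labelled and digested before capillary electrophoresis. Reporters were driven by cis-regulatory promoters; activity fitted bidirectionally versus DMSO.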

Test [4] in a line: ATG_AP_2_CIS: Attagene CIS-FACTORIAL HepG2 Assay for human Activator Protein 2 (AP-2) (AID 2282932). The note with it: HepG2 AP-2 cis-reporter, Attagene transcription factor profiling; AC50: actives raise or lower the signal unless noted; outcome: actives raise or lower the signal unless noted. The method in brief:
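Read-out: fluorescent reporter mRNA via RT-PCR and capillary electrophoresis, 24 h post-dose in transiently transfected HepG2. Endogenous factors drive cis-promoter reporters; gain or loss of signal fitted bidirectionally against DMSO.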

Test [5] in a line: ATG_BRE_CIS: Attagene CIS-FACTORIAL HepG2 Assay for human Bone Morphogenetic Protein (BMP) Response Element (BRE) (AID 2282933). The note with it: HepG2 BMP response element reporter, Attagene transcription factor profiling; actives raise or lower the signal. The method in brief: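 Multiplexed cis-reporter assay, HepG2, 24 h exposure. mRNA from reporter units quantified via RT-PCR/CE; DMSO baseline; bidirectional curve fit.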

Test [6] addresses Retinoic acid receptor alpha (Homo sapiens) (UniProt P10276). In words: ATG_DR5_RAR_CIS: Attagene CIS-FACTORIAL HepG2 Assay for human Retinoic Acid Receptor Alpha (RARE), DR5 submotif (AID 2282934). The settings on record: HepG2 Attagene cis-factorial RARE DR5 reporter, mRNA; actives raise or lower the signal. The method in brief:
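After 24 h of chemical exposure, transiently transfected HepG2 cells were lysed for total RNA; the DR5-regulated reporter transcript was quantified via RT-PCR and capillary electrophoresis, with activity fitted bidirectionally against DMSO.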

For test [7], the target named is Transcription factor E2F1 (Homo sapiens) (UniProt Q01094). Put plainly: ATG_E2F_CIS: Attagene CIS-FACTORIAL HepG2 Assay for human E2F Transcription Factor 1 (AID 2282935). The note with it: HepG2 Attagene cis-reporter, E2F reporter RNA transcripts; actives raise or lower the signal. The method in brief:
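Transient MRTU transfection of HepG2; 24 h compound exposure; RNA → oligo(dT) RT → PCR → FAM label → HpaI cut → CE fluorescence. Gain/loss of signal fit against DMSO.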

Test [8] in a line: ATG_E_Box_CIS: Attagene CIS-FACTORIAL HepG2 Assay for human Enhancer Box (E-box) (AID 2282936). The settings on record: HepG2 E-box cis-reporter transcription, actives raise or lower the signal. A digest of the protocol:
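Transiently transfected HepG2, endogenous TF-driven reporters, 24 h dosing. Readout: RT-PCR plus capillary electrophoresis of fluorescent reporter fragments. Gain or loss of signal fitted bidirectionally against DMSO baseline.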

Test [9] is described as follows: ATG_M_61_CIS: Attagene CIS-FACTORIAL HepG2 Assay for M61 Transcription Factor (Internal Marker) (AID 2282937). The settings on record: HepG2 Attagene CIS-FACTORIAL M61 internal marker reporter; actives raise or lower the signal. The method in brief:
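Using transiently transfected HepG2 liver cells, reporter transcript levels were assessed 24 h post-dosing by RT-PCR and capillary electrophoresis. Changes in either direction were fitted relative to DMSO controls.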

The nature of test [10]: ATG_EGR_CIS: Attagene CIS-FACTORIAL HepG2 Assay for human Early Growth Response 1 (EGR1) (AID 2282938). The note with it: HepG2 Attagene CIS-FACTORIAL EGR reporter mRNA; actives raise or lower the signal. A digest of the protocol: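 Fluorescent capillary-electrophoresis signal of reporter cDNA fragments serves as read-out. HepG2 cells bear transiently transfected cis-promoter reporter units and are exposed 24 h; gain- or loss-of-signal is fitted against DMSO.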

A short description of test [11]: ATG_M_19_CIS: Attagene CIS-FACTORIAL HepG2 Assay for M19 Transcription Factor (Internal Marker) (AID 2282939). The note with it: HepG2 Attagene CIS-FACTORIAL M19 internal marker reporter; actives raise or lower the signal. The method in brief:
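Signals come from fluorescence of labelled reporter-specific PCR fragments resolved by capillary electrophoresis, following 24 h treatment of HepG2 cells transfected with cis-promoter reporter units; activity was fitted in both directions relative to DMSO.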

The nature of test [12]: ATG_ERE_CIS: Attagene CIS-FACTORIAL HepG2 Assay for Estrogen Response Element (ERE) (AID 2282940). The settings on record: HepG2 ERE cis-reporter, Attagene RNA transcript; actives raise or lower the signal. A digest of the protocol:
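Fluorescence of capillary-separated, FAM-labelled reporter cDNA fragments indicates reporter mRNA levels in HepG2 cells exposed to chemicals for 24 h. Transient transfection with cis-regulated units; data fitted in both directions against DMSO.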

A short description of test [13]: ATG_Ets_CIS: Attagene CIS-FACTORIAL HepG2 Assay for human Erythroblast Transformation Specific (ETS) (AID 2282941). The note with it: HepG2 ETS cis-reporter transcription; AC50: actives raise or lower the signal unless noted; outcome: actives raise or lower the signal unless noted. The method in brief: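 Bidirectional fit versus DMSO of reporter mRNA signal, detected by RT-PCR and capillary electrophoresis in HepG2 cells transiently transfected with cis-element reporters and dosed 24 h.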

The target of test [14] is Hepatocyte nuclear factor 3-beta (Homo sapiens) (UniProt Q9Y261). In words: ATG_FoxA2_CIS: Attagene CIS-FACTORIAL HepG2 Assay for human Forkhead box A2 (FOXA2) (AID 2282942). The note with it: HepG2 cis-reporter transcription factor activity, 24 h; actives raise or lower the signal. A digest of the protocol:
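Fluorescence signal of reporter cDNA fragments, separated by capillary electrophoresis, reflects endogenous transcription factor activity in transfected HepG2 after 24 h. Both increases and decreases fitted against DMSO.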

Test [15] is described as follows: ATG_FoxO_CIS: Attagene CIS-FACTORIAL HepG2 Assay for human Forkhead box O (FoxO) (AID 2282943). The note with it: HepG2 Attagene cis-reporter, FoxO element, mRNA; actives raise or lower the signal. A digest of the protocol: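 Transfected HepG2 reporter cells exposed to test chemical for 24 h; reporter RNA measured by reverse transcription, PCR and fluorescent capillary electrophoresis; curves fitted for increases and decreases against DMSO.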

Test [16] in a line: ATG_GATA_CIS: Attagene CIS-FACTORIAL HepG2 Assay for human GATA Binding Protein (AID 2282944). The settings on record: HepG2 GATA cis-element reporter, Attagene multiplex mRNA; actives raise or lower the signal. The method in brief:
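After transfecting HepG2 cells with multiple cis-regulated reporter units, chemicals are dosed for 24 h; isolated RNA undergoes RT-PCR and fluorescent labeling before capillary electrophoresis, with activity expressed against DMSO.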

Test [17] can be described thus: ATG_GLI_CIS: Attagene CIS-FACTORIAL HepG2 Assay for human Zinc Finger Protein GLI1 (AID 2282945). The note with it: HepG2, Attagene cis-factorial reporter mRNA, GLI element; actives raise or lower the signal. A digest of the protocol:
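Transiently transfected HepG2 cells report endogenous transcription factor activity via cis-element-driven reporter units. After 24 h compound exposure, reporter mRNA was measured by RT-PCR with capillary electrophoresis; bidirectional fitting against DMSO baseline.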

The target of test [18] is Bile acid receptor (Homo sapiens) (UniProt Q96RI1). Put plainly: ATG_IR1_CIS: Attagene CIS-FACTORIAL HepG2 Assay for human Nuclear Receptor Subfamily 1 Group H Member 4 (NR1H4), IR1 submotif (AID 2282946). The settings on record: IR1 reporter transcription, actives raise or lower the signal. A digest of the protocol:
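Fluorescence of capillary-separated, HpaI-digested RT-PCR reporter products gave IR1-element mRNA induction in HepG2 cells 24 h after dosing. Endogenous transcription factors drove the cis-regulated reporters; activity was fitted bidirectionally against DMSO.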

Test [19] is described as follows: ATG_GRE_CIS: Attagene CIS-FACTORIAL HepG2 Assay for human Glucocorticoid Response Elements (GRE) (AID 2282947). The note with it: HepG2 GRE cis-reporter, Attagene multiplex mRNA; AC50: actives raise or lower the signal unless noted; outcome: actives raise or lower the signal unless noted. The method in brief: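 Read-out: fluorescent reporter-transcript fragments separated by capillary electrophoresis after RT-PCR. Transiently transfected HepG2 cells carrying cis-element-driven reporter units were dosed for 24 h; gain or loss of signal fitted against DMSO control.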

Test [20] can be described thus: ATG_ISRE_CIS: Attagene CIS-FACTORIAL HepG2 Assay for human Interferon Regulatory Factor 1 (IRF1) binding to an Interferon-Stimulated Response Element (ISRE) (AID 2282948). The settings on record: HepG2 ISRE cis-reporter (Attagene), mRNA transcription readout; actives raise or lower the signal. A digest of the protocol:
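Uses HepG2 liver cells transfected with cis-regulated reporters and measures mRNA 24 h post-dosing through RT-PCR, primer-extension labelling and capillary electrophoresis, with DMSO as negative control.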

Active and inactive are the calls of the source. How the source made its calls: active means hit-call score of the fitted dose curve at least 0.9, where 1 is the maximum; inactive means score below 0.9.

Results on three compounds are retold here after PubChem BioAssay (EPA / NIEHS).

For orientation: AC50 means the concentration giving half of the maximal activity seen.

Chain of Aryl hydrocarbon receptor (Homo sapiens) (P35869 whole entry, looked up): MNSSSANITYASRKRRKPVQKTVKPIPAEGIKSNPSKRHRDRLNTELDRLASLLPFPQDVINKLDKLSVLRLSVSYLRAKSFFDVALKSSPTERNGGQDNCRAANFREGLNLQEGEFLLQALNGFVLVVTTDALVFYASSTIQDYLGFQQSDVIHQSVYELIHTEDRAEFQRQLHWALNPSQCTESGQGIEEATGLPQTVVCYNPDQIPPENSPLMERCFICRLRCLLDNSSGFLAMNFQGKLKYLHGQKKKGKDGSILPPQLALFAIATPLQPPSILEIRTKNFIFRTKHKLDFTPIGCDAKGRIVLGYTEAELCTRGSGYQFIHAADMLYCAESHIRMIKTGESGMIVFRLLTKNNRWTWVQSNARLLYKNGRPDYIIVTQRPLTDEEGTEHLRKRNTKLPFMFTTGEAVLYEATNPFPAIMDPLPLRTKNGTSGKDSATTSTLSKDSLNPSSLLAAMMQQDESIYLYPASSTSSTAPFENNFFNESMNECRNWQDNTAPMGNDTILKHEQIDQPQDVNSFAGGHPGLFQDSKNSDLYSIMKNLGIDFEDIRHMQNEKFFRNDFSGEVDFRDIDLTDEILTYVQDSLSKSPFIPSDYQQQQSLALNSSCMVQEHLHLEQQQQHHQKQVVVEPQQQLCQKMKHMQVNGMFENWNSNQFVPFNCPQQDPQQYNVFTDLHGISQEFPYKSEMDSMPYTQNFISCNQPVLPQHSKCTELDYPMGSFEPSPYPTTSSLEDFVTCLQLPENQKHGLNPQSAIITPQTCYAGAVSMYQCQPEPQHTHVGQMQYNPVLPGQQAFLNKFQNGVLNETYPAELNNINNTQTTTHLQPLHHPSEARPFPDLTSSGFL
Chain of Hepatocyte nuclear factor 3-beta (Homo sapiens) (Q9Y261 whole entry, looked up, the tested form may be a part): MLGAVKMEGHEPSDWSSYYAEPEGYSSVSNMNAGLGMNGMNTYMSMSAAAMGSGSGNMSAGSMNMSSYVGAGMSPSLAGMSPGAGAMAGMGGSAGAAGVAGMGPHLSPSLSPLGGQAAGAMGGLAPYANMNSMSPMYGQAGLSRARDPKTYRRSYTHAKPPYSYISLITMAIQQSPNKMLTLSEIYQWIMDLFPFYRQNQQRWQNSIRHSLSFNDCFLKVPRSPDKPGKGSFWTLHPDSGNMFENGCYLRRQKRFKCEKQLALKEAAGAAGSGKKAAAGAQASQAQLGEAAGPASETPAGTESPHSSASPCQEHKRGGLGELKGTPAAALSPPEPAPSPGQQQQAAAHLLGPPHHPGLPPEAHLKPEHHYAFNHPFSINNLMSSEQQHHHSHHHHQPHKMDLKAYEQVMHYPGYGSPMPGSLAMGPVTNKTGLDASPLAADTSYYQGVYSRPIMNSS
Chain of Transcription factor E2F1 (Homo sapiens) (Q01094 whole entry, looked up): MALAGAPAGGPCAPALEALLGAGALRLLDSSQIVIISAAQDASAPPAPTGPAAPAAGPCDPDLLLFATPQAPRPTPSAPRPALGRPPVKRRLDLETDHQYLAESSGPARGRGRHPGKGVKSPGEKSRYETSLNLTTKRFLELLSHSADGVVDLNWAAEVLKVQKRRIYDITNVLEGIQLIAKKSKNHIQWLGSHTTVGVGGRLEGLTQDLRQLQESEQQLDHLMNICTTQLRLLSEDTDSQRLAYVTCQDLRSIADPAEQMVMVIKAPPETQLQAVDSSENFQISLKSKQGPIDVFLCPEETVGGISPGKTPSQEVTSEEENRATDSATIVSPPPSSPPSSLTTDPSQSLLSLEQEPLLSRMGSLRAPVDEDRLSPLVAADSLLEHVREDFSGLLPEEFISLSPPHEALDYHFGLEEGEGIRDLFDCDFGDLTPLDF
Chain of Bile acid receptor (Homo sapiens) (Q96RI1 whole entry, looked up): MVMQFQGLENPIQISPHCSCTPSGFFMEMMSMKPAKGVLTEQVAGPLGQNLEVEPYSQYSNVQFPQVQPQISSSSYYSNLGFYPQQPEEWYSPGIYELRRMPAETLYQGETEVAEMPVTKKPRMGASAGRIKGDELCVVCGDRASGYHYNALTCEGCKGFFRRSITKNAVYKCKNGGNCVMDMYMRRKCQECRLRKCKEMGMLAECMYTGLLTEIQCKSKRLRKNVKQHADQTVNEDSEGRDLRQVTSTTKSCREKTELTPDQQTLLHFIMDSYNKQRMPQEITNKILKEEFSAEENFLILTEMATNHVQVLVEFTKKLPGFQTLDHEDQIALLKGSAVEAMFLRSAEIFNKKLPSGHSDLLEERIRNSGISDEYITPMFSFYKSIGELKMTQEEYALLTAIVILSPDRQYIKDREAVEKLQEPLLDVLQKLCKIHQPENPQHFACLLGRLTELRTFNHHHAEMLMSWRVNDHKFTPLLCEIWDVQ
Chain of Retinoic acid receptor alpha (Homo sapiens) (P10276 whole entry, looked up): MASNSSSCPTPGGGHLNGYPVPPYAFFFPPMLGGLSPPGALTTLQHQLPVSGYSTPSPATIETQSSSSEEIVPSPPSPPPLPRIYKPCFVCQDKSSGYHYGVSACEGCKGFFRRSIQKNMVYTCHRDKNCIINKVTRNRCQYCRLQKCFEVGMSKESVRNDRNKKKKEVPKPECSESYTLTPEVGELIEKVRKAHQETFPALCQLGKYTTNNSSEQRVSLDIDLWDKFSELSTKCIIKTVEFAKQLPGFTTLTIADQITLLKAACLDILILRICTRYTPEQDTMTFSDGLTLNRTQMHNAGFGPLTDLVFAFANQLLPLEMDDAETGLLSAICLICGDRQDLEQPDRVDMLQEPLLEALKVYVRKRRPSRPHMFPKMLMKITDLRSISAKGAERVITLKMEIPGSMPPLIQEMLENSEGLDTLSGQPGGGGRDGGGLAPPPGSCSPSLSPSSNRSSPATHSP

On to `O=P(O)(O)CCC(F)(F)C(F)(F)C(F)(F)C(F)(F)C(F)(F)C(F)(F)F`, for which the compound was called inactive in test [1], in test [2], in [3], in test [4], in [5] and in test [6]. Besides, the compound was called inactive in test [7], in [8], in test [9], in test [10], in test [11] and in test [12]. Moreover, the call in test [13], in test [14], in test [15], in test [16], in [17] and in [18] was inactive. The outcome in test [19] and in test [20] was inactive.

With `Nc1ccc(O)c(C(=O)O)c1`, the result in [1], in [2], in test [3], in test [4], in test [5] and in test [6] was inactive. For the same compound, the outcome in [7], in [8], in test [9], in test [10], in [11] and in test [13] was inactive. Besides, the outcome in [14], in [15], in test [16], in test [17], in test [18] and in [19] was inactive. Moreover, the outcome in [20] was inactive. Moreover, in test [12], the AC50 is 12.3 µM (active).

For `Brc1cc(Br)c(Oc2c(Br)cc(Br)c(Br)c2Br)cc1Br`, the call in test [1], in test [2], in test [3], in test [4], in test [5] and in test [6] was inactive. Moreover, the outcome in test [7], in test [8], in test [9], in test [10], in test [11] and in [12] was inactive. The outcome in [13], in test [14], in test [15], in test [16], in [17] and in test [18] was inactive. Moreover, the compound was classed as inactive in test [19] and in [20].
